Records with an inconclusive call do not appear. Active and inactive are the calls of the source. Calls follow the shape of the dose curve; as a rule, active = well fitted curve in the direction sought with a large enough effect; inconclusive = small, poorly fitted or top-dose-only effect, or another doubt; inactive = no such curve, though single readings can be large; an effect the other way counts as inactive or inconclusive.
How the values were obtained:
[1] = test system: MCC-13; assay: qHTS assay to identify novel small-molecules to repurpose for Merkel cell carcinoma treatment (AID 1296009); settings: MCC and control cell lines, CellTiter-Glo viability, 72 h; series mostly up to 46 µM; also: nearly all actives have a fitted effect of over 60% in size
Outline: (§1)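 Cells exposed to NPC (8-point) and MIPE (11-point) compound dilutions for 72 hr at 37 degree celsius; viability read by CellTiter-Glo luminescence, normalized to no-cell and DMSO in-plate controls.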

[2] = test system: MKL-1; assay: as above; settings: MCC and control cell lines, CellTiter-Glo viability, 72 h; series mostly up to 46 µM
Outline: as §1

[3] = test system: MKL-2; assay: as above; settings: MCC and control cell lines, CellTiter-Glo viability, 72 h; series mostly up to 46 µM
Outline: as §1

[4] = test system: UISO; assay: as above; settings: MCC and control cell lines, CellTiter-Glo viability, 72 h; series mostly up to 46 µM
Outline: as §1

[5] = test system: WaGa; assay: as above; settings: MCC and control cell lines, CellTiter-Glo viability, 72 h; series mostly up to 46 µM
Outline: as §1

[6] = test system: C33A; assay: Primary qHTS to identify gynecologic anti-cancer compounds using libraries of approved drugs and bioactive compounds (AID 1345084); settings: Gynecologic cancer cell panel viability, ATPlite luminescence, 48 h; series mostly up to 57.5 µM; also: nearly all actives have a fitted effect of over 55% in size
Outline: (§2)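 Luminescence from the ATPlite ATP-monitoring reagent indicates viable cell number; lower signal means cytotoxicity. Cells received compound 16 h after seeding and were exposed for 48 h across five concentrations.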

[7] = test system: CASKI; assay: as above; settings: Gynecologic cancer cell panel viability, ATPlite luminescence, 48 h; series mostly up to 57.5 µM
Outline: as §2

[8] = test system: Es-2; assay: as above; settings: Gynecologic cancer cell panel viability, ATPlite luminescence, 48 h; series mostly up to 57.5 µM
Outline: as §2

[9] = test system: Hek293T; assay: as above; settings: Gynecologic cancer cell panel viability, ATPlite luminescence, 48 h, control line for the selectivity index; series mostly up to 57.5 µM
Outline: as §2

[10] = test system: OV90; assay: as above; settings: Gynecologic cancer cell panel viability, ATPlite luminescence, 48 h; series mostly up to 57.5 µM
Outline: as §2

[11] = test system: Tov-21-G; assay: as above; settings: Gynecologic cancer cell panel viability, ATPlite luminescence, 48 h; series mostly up to 57.5 µM
Outline: as §2

[12] = test system: CAOV3; assay: as above; settings: Gynecologic cancer cell panel viability, ATPlite luminescence, 48 h; series mostly up to 57.5 µM
Outline: as §2

[13] = test system: JEG-3; assay: as above; settings: Gynecologic cancer cell panel viability, ATPlite luminescence, 48 h; series mostly up to 57.5 µM
Outline: as §2

[14] = test system: NIH3T3; assay: qHTS assay to identify novel small-molecules to repurpose for Merkel cell carcinoma treatment (AID 1296009); settings: MCC and control cell lines, CellTiter-Glo viability, 72 h; at 44.8 µM (top of the series) unless noted; also: nearly all actives have a fitted effect of over 60% in size
Outline: as §1

[15] = test system: HeLa; assay: Primary qHTS to identify gynecologic anti-cancer compounds using libraries of approved drugs and bioactive compounds (AID 1345084); settings: Gynecologic cancer cell panel viability, ATPlite luminescence, 48 h; series mostly up to 57.5 µM; also: nearly all actives have a fitted effect of over 55% in size
Outline: as §2

[16] = test system: PA-1; assay: as above; settings: Gynecologic cancer cell panel viability, ATPlite luminescence, 48 h; series mostly up to 57.5 µM
Outline: as §2

[17] = test system: SKOV3; assay: as above; settings: Gynecologic cancer cell panel viability, ATPlite luminescence, 48 h; series mostly up to 57.5 µM
Outline: as §2

[18] = test system: MCC-26; assay: qHTS assay to identify novel small-molecules to repurpose for Merkel cell carcinoma treatment (AID 1296009); settings: MCC and control cell lines, CellTiter-Glo viability, 72 h; series mostly up to 46 µM; also: nearly all actives have a fitted effect of over 60% in size
Outline: as §1

Measured: Potency
Potency is read from the fitted curve at half-maximal effect.

CCCCCCCCCCCCCCCC[n+]1ccccc1
active: [1] 11.9 µM | [2] 0.841 µM | [3] 0.422 µM | [4] 1.68 µM | [5] 2.11 µM | [6] 17.8 µM | [7] 7.94 µM | [8] 17.8 µM | [9] 8.91 µM | [10] 31.6 µM | [11] 31.6 µM

CO[C@@H]1[C@@H](OC)[C@H](C)[C@@](O)(CC(=O)O)O[C@H]1[C@H](C)[C@H]1O[C@@]2(CC[C@@](C)([C@H]3CC[C@@](C)([C@@H]4O[C@@H]([C@H]5O[C@](C)(O)[C@H](C)C[C@@H]5C)C[C@@H]4OC4C[C@H](OC)[C@@H](OC)[C@H](C)O4)O3)O2)C[C@H](O)[C@H]1C (stereo partly specified)
active: [1] 2.99 µM | [2] 0.376 µM | [3] 0.211 µM | [4] 0.596 µM | [5] 0.335 µM | [12] 14.1 µM | [8] 10 µM | [9] 2.82 µM | [13] 6.31 µM | [10] 1.78 µM | [11] 11.2 µM

OC1(c2ccccc2)CCNCC1
inactive: [1] | [2] | [3] | [14] | [4] | [5] | [6] | [12] | [7] | [8] | [15] | [9] | [13] | [10] | [16] | [17] | [11]

CN(C)[C@@H]1C(=O)C(C(N)=O)=C(O)[C@@]2(O)C(=O)C3=C(O)c4c(O)cccc4C[C@H]3C[C@@H]12
inactive: [1] | [18] | [6] | [12] | [7] | [8] | [15] | [9] | [13] | [10] | [16] | [17] | [11]

O=C(CCCl)NCCc1ccccc1
inactive: [1] | [2] | [3] | [4] | [5] | [6] | [12] | [7] | [8] | [15] | [9] | [13] | [10] | [16] | [11]

CCCCN(CCCC)C(C(N)=O)c1ccc(OC)cc1 (stereo unspecified)
inactive: [1] | [2] | [3] | [14] | [4] | [5] | [6] | [12] | [7] | [8] | [15] | [9] | [13] | [10] | [16] | [11]

O=C(c1cc(O)c(O)c(O)c1)c1ccc(O)c(O)c1O
inactive: [1] | [18] | [4] | [6] | [12] | [7] | [8] | [15] | [9] | [13] | [10] | [16] | [17] | [11]

CC1(C)S[C@@H]2[C@H](NC(=O)C(c3ccccc3)S(=O)(=O)O)C(=O)N2[C@H]1C(=O)O (stereo partly specified)
inactive: [1] | [2] | [3] | [4] | [5] | [6] | [12] | [7] | [8] | [15] | [9] | [13] | [10] | [16] | [17] | [11]

CCCCCCCCCCCCCC[N+](C)(C)C
active: [18] 16.8 µM | [2] 1.19 µM | [3] 1.19 µM | [4] 2.37 µM | [5] 1.33 µM | [7] 3.16 µM | [8] 14.1 µM | [16] 11.2 µM | [11] 5.62 µM

CN1C(CSCC(F)(F)F)Nc2cc(Cl)c(S(N)(=O)=O)cc2S1(=O)=O (stereo unspecified)
inactive: [1] | [2] | [3] | [14] | [4] | [5] | [6] | [12] | [7] | [8] | [15] | [9] | [13] | [10] | [16] | [17] | [11]

CCOC(=O)N1CCC(n2c(=O)[nH]c3cc(Cl)ccc32)CC1
inactive: [1] | [2] | [6] | [12] | [7] | [8] | [15] | [16] | [11]

Nc1c2ccccc2nc2ccccc12
active: [1] 18.8 µM | [2] 3.35 µM | [8] 14.1 µM | [9] 8.91 µM | [10] 28.2 µM | [11] 14.1 µM

CCN1CCN(c2cc(-c3ccc(F)cc3)c3c(n2)CCCCCC3)CC1
inactive: [1] | [2] | [3] | [14] inactive [at 17.4 µM] | [4] | [5] | [6] | [12] | [7] | [8] | [15] | [9] | [13] | [10] | [16] | [17] | [11]

C[C@H](N)C(=O)N[C@@H](C)C(=O)NC1[C@H]2CN(c3nc4c(cc3F)c(=O)c(C(=O)O)cn4-c3ccc(F)cc3F)C[C@@H]12 (stereo partly specified)
inactive: [1] | [6] | [12] | [7] | [8] | [15] | [13] | [10] | [17] | [11]

O=C(NN1CCCC1)NS(=O)(=O)c1ccc(Cl)cc1
inactive: [1] | [2] | [3] | [4] | [5] | [6] | [7] | [8] | [15] | [9] | [13] | [10] | [16] | [17] | [11]

— PubChem BioAssay (NCATS)
